From PubChem BioAssay (Tox21)
“And” between values parts separate entries of the source, which are not always exact repeats. Equal entries are not always repeated. Records with an inconclusive call do not appear. A structure can be active in one record and inactive in another. The source made the active and inactive calls. Calls come from the whole dose curve; as a rule, active = well fitted curve in the direction sought with a large enough effect in the repeat runs; inconclusive = weak or mixed curves; inactive = no such curve, though single readings can be large; an effect the other way counts as inactive or inconclusive.

What was measured:
[1] = qHTS RealTime-Glo MT Cell Viability Assay in HepG2 cells - 40 hour (AID 1224870); note: nearly all actives have a fitted effect of over 50% in size; note: potency is the fitted concentration of half-maximal effect
How it was run: (§1)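 HepG2 cells mixed with RealTime-Glo MT reagents (NanoLuc plus cell-permeant prosubstrate) were seeded at 600 cells/well, incubated 5 h at 37 C/5% CO2, then pinned with compounds in DMSO; nonlytic luminescence tracked viability during 40 h treatment.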

[2] = A CellTox Green Cytotoxicity Assay to monitor cytotoxicity in HEK293 cells - 40 hour (AID 1224871); note: nearly all actives have a fitted effect of over 45% in size; note: potency is the fitted concentration of half-maximal effect
How it was run: (§2)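 Cells (HEK293, 600/well) and dye reagent are dispensed together. After 5 h at 37 C, 23 nL compound is pinned in. Plates stay at 37 C for 40 h with fluorescence read at 0h, 8h, 16h, 24h, 32h and 40h.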

[3] = qHTS RealTime-Glo MT Cell Viability Assay in HEK293 cells - 16 hour (AID 1224872); note: nearly all actives have a fitted effect of over 50% in size; note: potency is the fitted concentration of half-maximal effect
How it was run: (§3)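 Quantitative high-throughput screen of the Tox21 10K library in HEK293: cells and RealTime-Glo reagents plated together, compound added at 5 h, luminescence monitored through 40 h at 37 C.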

[4] = A CellTox Green Cytotoxicity Assay to monitor cytotoxicity in HEK293 cells - 24 hour (AID 1224875); note: nearly all actives have a fitted effect of over 45% in size; note: potency is the fitted concentration of half-maximal effect
How it was run: as §2

[5] = A CellTox Green Cytotoxicity Assay to monitor cytotoxicity in HepG2 cells - 16 hour (AID 1224876); note: nearly all actives have a fitted effect of over 45% in size; note: potency is the fitted concentration of half-maximal effect
How it was run: (§4)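 Cells and non-lytic dye reagent are dispensed together (600 HepG2 cells/well) and incubated 5 h before DMSO compound transfer. Kinetic fluorescence is then recorded in the same wells during 40 h at 37 C.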

[6] = qHTS RealTime-Glo MT Cell Viability Assay in HepG2 cells - 32 hour (AID 1224877); note: nearly all actives have a fitted effect of over 55% in size; note: potency is the fitted concentration of half-maximal effect
How it was run: (§5)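 Compound treatment began 5 h after plating HepG2 cells (600/well) with NanoLuc luciferase and prosubstrate. Plates stayed at 37 C for 40 h; luminescence was captured at six time points, 0 h through 40 h.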

[7] = A CellTox Green Cytotoxicity Assay to monitor cytotoxicity in HepG2 cells - 24 hour (AID 1224878); note: nearly all actives have a fitted effect of over 45% in size; note: potency is the fitted concentration of half-maximal effect
How it was run: as §4

[8] = A CellTox Green Cytotoxicity Assay to monitor cytotoxicity in HepG2 cells - 40 hour (AID 1224879); note: nearly all actives have a fitted effect of over 40% in size; note: potency is the fitted concentration of half-maximal effect
How it was run: as §4

[9] = A CellTox Green Cytotoxicity Assay to monitor cytotoxicity in HEK293 cells - 32 hour (AID 1224881); note: nearly all actives have a fitted effect of over 40% in size; note: potency is the fitted concentration of half-maximal effect
How it was run: as §2

[10] = A CellTox Green Cytotoxicity Assay to monitor cytotoxicity in HepG2 cells - 0 hour (AID 1224882); note: nearly all actives have a fitted effect of over 35% in size; note: potency is the fitted concentration of half-maximal effect
How it was run: as §4

[11] = A CellTox Green Cytotoxicity Assay to monitor cytotoxicity in HepG2 cells - 32 hour (AID 1224883); note: nearly all actives have a fitted effect of over 50% in size; note: potency is the fitted concentration of half-maximal effect
How it was run: as §4

[12] = A CellTox Green Cytotoxicity Assay to monitor cytotoxicity in HEK293 cells - 8 hour (AID 1224884); note: nearly all actives have a fitted effect of over 35% in size; note: potency is the fitted concentration of half-maximal effect
How it was run: as §2

[13] = qHTS RealTime-Glo MT Cell Viability Assay in HepG2 cells - 16 hour (AID 1224885); note: nearly all actives have a fitted effect of over 50% in size
How it was run: as §5

[14] = qHTS RealTime-Glo MT Cell Viability Assay in HEK293 cells - 24 hour (AID 1224886); note: nearly all actives have a fitted effect of over 50% in size; note: potency is the fitted concentration of half-maximal effect
How it was run: as §3

[15] = qHTS RealTime-Glo MT Cell Viability Assay in HEK293 cells - 8 hour (AID 1224887); note: nearly all actives have a fitted effect of over 50% in size; note: potency is the fitted concentration of half-maximal effect
How it was run: (§6)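 Real-time viability in HEK293: signal arises when living cells convert a prosubstrate for NanoLuc in the medium, so luminescence tracks viable cell number. Compound (23 nL, DMSO) added 5 h post-seeding; kinetic reads at 0–40 h, 37 C.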

[16] = A CellTox Green Cytotoxicity Assay to monitor cytotoxicity in HEK293 cells - 16 hour (AID 1224888); note: nearly all actives have a fitted effect of over 35% in size; note: potency is the fitted concentration of half-maximal effect
How it was run: as §2

[17] = qHTS RealTime-Glo MT Cell Viability Assay in HepG2 cells - 0 hour (AID 1224889); note: nearly all actives have a fitted effect of over 50% in size; note: potency is the fitted concentration of half-maximal effect
How it was run: as §5

[18] = qHTS RealTime-Glo MT Cell Viability Assay in HEK293 cells - 40 hour (AID 1224874); conditions: RealTime-Glo luminescence; max response: stronger effect = lower value; note: nearly all actives have a fitted effect of over 50% in size; note: potency is the fitted concentration of half-maximal effect
How it was run: as §6

[19] = qHTS RealTime-Glo MT Cell Viability Assay in HEK293 cells - 0 hour (AID 1224880)
How it was run: as §6

[20] = qHTS RealTime-Glo MT Cell Viability Assay in HepG2 cells - 8 hour (AID 1224873); note: nearly all actives have a fitted effect of over 55% in size
How it was run: as §1
% is set by controls: 0 for no effect and ±100 for the full control effect.

O=C1OC2(c3cc(Br)c(O)c(Br)c3Oc3c2cc(Br)c(O)c3Br)c2c(Cl)c(Cl)c(Cl)c(Cl)c21
active: Potency [2] 4.91 µM and 29.7 µM | Potency [4] 3.9 µM and 26.5 µM | Potency [5] 3.1 µM and 14.9 µM | Potency [7] 3.1 µM and 23.6 µM | Potency [8] 3.1 µM and 14.9 µM | Potency [9] 4.91 µM and 26.5 µM | Potency [10] 39 µM and 26.5 µM | Potency [11] 3.1 µM and 23.6 µM | Potency [12] 3.9 µM and 23.6 µM | Potency [16] 2.76 µM and 23.6 µM | Potency [17] 55 µM
inactive: Potency [1] | Potency [3] | Potency [6] | Potency [13] | Potency [14] | Potency [15]

O=C(OCc1ccccc1)c1ccccc1O
inactive: Potency [1] | Potency [2] | Potency [3] | max response [18] -14.6% and -4.96% | Potency [4] | Potency [5] | Potency [6] | Potency [8] | Potency [19] | Potency [9] | Potency [10] | Potency [11] | Potency [12] | Potency [13] | Potency [14] | Potency [15] | Potency [16] | Potency [17]

OC(CCl)CCl
inactive: Potency [1] | Potency [2] | Potency [20] | max response [18] 2.58% and 9.25% | Potency [4] | Potency [5] | Potency [6] | Potency [8] | Potency [19] | Potency [9] | Potency [10] | Potency [11] | Potency [12] | Potency [13] | Potency [14] | Potency [15] | Potency [16] | Potency [17]

c1cc(N(CC2CO2)CC2CO2)ccc1OCC1CO1 (stereo unspecified)
inactive: Potency [1] | Potency [2] | Potency [20] | Potency [4] | Potency [5] | Potency [6] | Potency [7] | Potency [8] | Potency [19] | Potency [9] | Potency [10] | Potency [11] | Potency [12] | Potency [13] | Potency [15] | Potency [16] | Potency [17]
active: Potency [18] 19.5 µM and 15.5 µM

CC(C(=O)O)c1cccc(C(=O)c2ccccc2)c1 (stereo unspecified)
inactive: Potency [1] | Potency [2] | Potency [20] | max response [18] 9.55% and 2.14% | Potency [4] | Potency [5] | Potency [6] | Potency [7] | Potency [8] | Potency [19] | Potency [9] | Potency [10] | Potency [11] | Potency [12] | Potency [13] | Potency [14] | Potency [15] | Potency [16] | Potency [17]

O=[N+]([O-])c1ccc2c(c1)Cc1ccccc1-2
inactive: Potency [1] | Potency [2] | Potency [3] | max response [18] 0.388% and -3.63% | Potency [4] | Potency [5] | Potency [6] | Potency [8] | Potency [19] | Potency [9] | Potency [10] | Potency [11] | Potency [12] | Potency [13] | Potency [14] | Potency [16] | Potency [17]

CC(C)OC(=O)C(C)(C)Oc1ccc(C(=O)c2ccc(Cl)cc2)cc1
active: Potency [18] 24.5 µM and 19 µM | Potency [14] 19.5 µM and 10.7 µM | Potency [15] 24.5 µM and 16.9 µM
inactive: Potency [1] | Potency [2] | Potency [20] | Potency [4] | Potency [5] | Potency [6] | Potency [8] | Potency [19] | Potency [9] | Potency [10] | Potency [11] | Potency [12] | Potency [13] | Potency [16] | Potency [17]

NNc1ccc(C(=O)O)cc1
inactive: Potency [1] | Potency [2] | Potency [3] | max response [18] 12.1% | Potency [4] | Potency [5] | Potency [6] | Potency [7] | Potency [8] | Potency [19] | Potency [9] | Potency [10] | Potency [11] | Potency [12] | Potency [13] | Potency [14] | Potency [15] | Potency [16] | Potency [17]

Nc1ccc(Nc2ccccc2)cc1
inactive: Potency [1] | Potency [2] | Potency [20] | Potency [4] | Potency [5] | Potency [6] | Potency [7] | Potency [8] | Potency [19] | Potency [9] | Potency [10] | Potency [11] | Potency [12] | Potency [13] | Potency [16] | Potency [17]
active: Potency [18] 48.5 µM | Potency [14] 48.5 µM

c1ccc2c(c1)Oc1ccccc1S2
49.8 µM (active) and inactive: Potency [2] | Potency [9]
inactive: Potency [1] | Potency [3] | Potency [5] | Potency [6] | Potency [8] | Potency [19] | Potency [10] | Potency [11] | Potency [12] | Potency [13] | Potency [14] | Potency [16] | Potency [17]

CN(C)CCN(Cc1cccs1)c1ccccn1
inactive: Potency [1] | Potency [2] | Potency [3] | max response [18] -22.8% and -7.6% | Potency [4] | Potency [5] | Potency [6] | Potency [7] | Potency [8] | Potency [19] | Potency [9] | Potency [10] | Potency [11] | Potency [12] | Potency [13] | Potency [14] | Potency [16] | Potency [17]

c1ccc(Nc2ccccc2)cc1
38.9 µM (active) and inactive: Potency [6] | Potency [11]
inactive: Potency [19] | Potency [10] | Potency [12] | Potency [13] | Potency [15] | Potency [16] | Potency [17]
43.6 µM (active) and inactive: Potency [1]
active: Potency [7] 43.6 µM | Potency [8] 34.7 µM
19.5 µM (active) and inactive: Potency [2]
17.4 µM (active) and inactive: Potency [3] | Potency [14]
21.9 µM (active) and inactive: Potency [9]
